Experimental data taken from the supplement of paper PMC8728848.
This is one part of a sample in which the strongest signals are shown more often than they occur.

Assays:
Experiment in all cases: glycan array binding signal (z-score within array); higher = stronger binding
Conditions in all cases: glycan notation: IUPAC condensed, linker removed
Fuc(a1-2)Gal(b1-3)GalNAc = target: Fuc(a1-2)Gal(b1-3)GalNAc
Outline: (§1)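 From the Consortium for Functional Glycomics database, 3228 arrays were curated, keeping only those whose protein sequence was available. Binding is given as a within-array Z-score averaged across arrays sharing a protein sequence and across linkers. Negative Z-scores can be read as non-binding.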

[1] = target: Fuc(a1-2)Gal(b1-3)GalNAc(a1-3)[Fuc(a1-2)]Gal(b1-4)Glc
Outline: as §1

[2] = target: Fuc(a1-2)Gal(b1-4)GlcNAc(b1-2)Man(a1-3)[Fuc(a1-2)Gal(b1-4)GlcNAc(b1-2)Man(a1-6)]Man(b1-4)GlcNAc(b1-4)GlcNAc
Outline: as §1

[3] = target: Fuc(a1-2)Gal(b1-4)GlcNAc(b1-3)[Fuc(a1-3)[Gal(b1-4)]GlcNAc(b1-6)]Gal(b1-4)Glc
Outline: as §1

[4] = target: Fuc(a1-2)Gal(b1-4)GlcNAc(b1-6)GalNAc
Outline: as §1

[5] = target: Fuc(a1-2)Gal(b1-4)[Fuc(a1-3)]GlcNAc(b1-3)GalNAc
Outline: as §1

[6] = target: Fuc(a1-2)Gal3S(b1-4)GlcNAc
Outline: as §1

[7] = target: Fuc(a1-2)[Gal(a1-3)]Gal(b1-4)GlcNAc(b1-2)Man
Outline: as §1

[8] = target: Fuc(a1-2)[Gal(a1-3)]Gal(b1-4)[Fuc(a1-3)]Glc
Outline: as §1

[9] = target: Fuc(a1-2)[GalNAc(a1-3)]Gal(b1-3)GlcNAc(b1-6)GalNAc
Outline: as §1

[10] = target: Fuc(a1-2)[GalNAc(a1-3)]Gal(b1-4)GlcNAc(b1-2)Man(a1-3)[Fuc(a1-2)[GalNAc(a1-3)]Gal(b1-4)GlcNAc(b1-2)Man(a1-6)]Man(b1-4)GlcNAc(b1-4)[Fuc(a1-6)]GlcNAc
Outline: as §1

[11] = target: Fuc(a1-3)[Gal(b1-4)]GlcNAc(b1-2)Man(a1-3)[Fuc(a1-3)[Gal(b1-4)]GlcNAc(b1-2)Man(a1-6)]Man(b1-4)GlcNAc(b1-4)[Fuc(a1-6)]GlcNAc
Outline: as §1

[12] = target: Fuc(a1-3)[Gal(b1-4)]GlcNAc6S
Outline: as §1

[13] = target: Gal(a1-3)Gal(b1-4)GlcNAc(b1-2)Man(a1-3)[Gal(a1-3)Gal(b1-4)GlcNAc(b1-2)Man(a1-6)]Man(b1-4)GlcNAc(b1-4)GlcNAc
Outline: as §1

[14] = target: Gal(a1-3)Gal(b1-4)[Fuc(a1-3)]GlcNAc
Outline: as §1

Gal(a1-3)GalNAc = target: Gal(a1-3)GalNAc
Outline: as §1

[15] = target: Gal(a1-3)[Gal(a1-4)]Gal(b1-4)GlcNAc
Outline: as §1

[16] = target: Gal(a1-4)Gal(b1-4)GlcNAc(b1-3)Gal(b1-4)Glc
Outline: as §1

Gal(b1-3)GalNAc(b1-3)Gal = target: Gal(b1-3)GalNAc(b1-3)Gal
Outline: as §1

Gal(b1-3)GlcNAc(b1-2)Man = target: Gal(b1-3)GlcNAc(b1-2)Man
Outline: as §1

[17] = target: Gal(b1-3)GlcNAc(b1-2)[Gal(b1-3)GlcNAc(b1-6)]Man(a1-6)[Gal(b1-3)GlcNAc(b1-2)Man(a1-3)]Man(b1-4)GlcNAc(b1-4)GlcNAc
Outline: as §1

[18] = target: Gal(b1-3)GlcNAc(b1-3)Gal(b1-4)GlcNAc(b1-3)Gal(b1-4)GlcNAc(b1-2)[Gal(b1-3)GlcNAc(b1-3)Gal(b1-4)GlcNAc(b1-3)Gal(b1-4)GlcNAc(b1-6)]Man(a1-6)[Gal(b1-3)GlcNAc(b1-3)Gal(b1-4)GlcNAc(b1-3)Gal(b1-4)GlcNAc(b1-2)Man(a1-3)]Man(b1-4)GlcNAc(b1-4)[Fuc(a1-6)]GlcNAc
Outline: as §1

[19] = target: Gal(b1-3)GlcNAc(b1-3)Gal(b1-4)GlcNAc(b1-6)[Gal(b1-3)GlcNAc(b1-3)]Gal(b1-4)Glc
Outline: as §1

[20] = target: Gal(b1-3)[Fuc(a1-4)]GlcNAc(b1-2)Man(a1-3)[Gal(b1-3)[Fuc(a1-4)]GlcNAc(b1-2)Man(a1-6)]Man(b1-4)GlcNAc(b1-4)[Fuc(a1-6)]GlcNAc
Outline: as §1

[21] = target: Gal(b1-4)GalNAc(b1-3)[Fuc(a1-2)]Gal(b1-4)GlcNAc
Outline: as §1

Gal(b1-4)GlcNAc(b1-2)Man = target: Gal(b1-4)GlcNAc(b1-2)Man
Outline: as §1

[22] = target: Gal(b1-4)GlcNAc(b1-2)Man(a1-6)Man(b1-4)GlcNAc(b1-4)GlcNAc
Outline: as §1

[23] = target: Gal(b1-4)GlcNAc(b1-2)[Gal(b1-4)GlcNAc(b1-6)]Man(a1-6)[GlcNAc(b1-4)][Gal(b1-4)GlcNAc(b1-2)[Gal(b1-4)GlcNAc(b1-4)]Man(a1-3)]Man(b1-4)GlcNAc(b1-4)[Fuc(a1-6)]GlcNAc
Outline: as §1

[24] = target: Gal(b1-4)GlcNAc(b1-3)Gal(b1-4)GlcNAc(b1-2)Man(a1-3)[Gal(b1-4)GlcNAc(b1-3)Gal(b1-4)GlcNAc(b1-2)Man(a1-6)]Man(b1-4)GlcNAc(b1-4)GlcNAc
Outline: as §1

[25] = target: Gal(b1-4)GlcNAc(b1-3)Gal(b1-4)GlcNAc(b1-3)Gal(b1-4)GlcNAc
Outline: as §1

B1: GS7807Q-bfa-507-19-507 (Bacteroides fragilis) (protein)
chain: ASCNKFDDLNTNPDAATKVTAPMLATKLILNITQQGSAKNFVYHSMLSKQIAWSENASDEQYNLFGRTDFDGYTILTNCQKMVDAANEGDKDSYAALAKFMKAYKLFYKSLEVGDIPYSDALKGEEGVQKPKYDTQKEVMRQVLEDLEEAYTLFSSGSDFDGDPIFGGDTENWKKTVVAFELKVLTHLCKKDTDADLKVKERFARLVSSGSLMTSNADNFQLVYSNKAGQLYPFYYTQNKHSDYLMMSSVIIDNLKKFNDYRMFYYASPAKAQTDKGIKDSEWDAYLSIDPSDSYSNISVLYGKGEFCLANLRYTRVPEGEPLMRLSYAEQNFILAEGAVRGWISEDASTYYKKGIEASMNFIADNTPDKEEYTHGRTITQEYIQEYLAQPVIQLSGDKEKDLEMILLQRYLASFLQHPYDAYYDYRRTGYPVLPINPSTNLNTEKNKIPTRWMYPEAEFSYNPDNANEAVQRQYNGSDDVNKLMWILQ
- glycan array binding signal (z-score) (Fuc(a1-2)Gal(b1-3)GalNAc): -1.06
- glycan array binding signal (z-score) [1]: -0.063
- glycan array binding signal (z-score) [2]: 6.11
- glycan array binding signal (z-score) [3]: 0.636
- glycan array binding signal (z-score) [4]: 4.43
- glycan array binding signal (z-score) [5]: 1.5
- glycan array binding signal (z-score) [6]: -0.3
- glycan array binding signal (z-score) [7]: -0.226
- glycan array binding signal (z-score) [8]: 1.42
- glycan array binding signal (z-score) [9]: -0.083
- glycan array binding signal (z-score) [10]: -0.243
- glycan array binding signal (z-score) [11]: -0.03
- glycan array binding signal (z-score) [12]: -1.03
- glycan array binding signal (z-score) [13]: 3.33
- glycan array binding signal (z-score) [14]: 0.431
- glycan array binding signal (z-score) (Gal(a1-3)GalNAc): -0.197
- glycan array binding signal (z-score) [15]: 0.361
- glycan array binding signal (z-score) [16]: -0.723
- glycan array binding signal (z-score) (Gal(b1-3)GalNAc(b1-3)Gal): 0.094
- glycan array binding signal (z-score) (Gal(b1-3)GlcNAc(b1-2)Man): -0.443
- glycan array binding signal (z-score) [17]: 0.94
- glycan array binding signal (z-score) [18]: 3.08
- glycan array binding signal (z-score) [19]: 3.63
- glycan array binding signal (z-score) [20]: 3.07
- glycan array binding signal (z-score) [21]: 0.8
- glycan array binding signal (z-score) (Gal(b1-4)GlcNAc(b1-2)Man): 0.859
- glycan array binding signal (z-score) [22]: 0.767
- glycan array binding signal (z-score) [23]: -0.993
- glycan array binding signal (z-score) [24]: 3.08
- glycan array binding signal (z-score) [25]: 0.693
